# Screening data deposited in PubChem by National Center for Advancing Translational Sciences (NCATS).
# Pf Dd2 inh = inhibitors of Plasmodium falciparum Dd2 growth. AID 1347417. P. falciparum Dd2 growth, SYBR Green, 72 h. Potency, µM (series often up to 28.9 µM), without a hit: top-dose activity, negative = inhibition, usual class: inhibitors. 120,000 compounds, 4.3% hits; active means well fitted inhibition curve with a large enough effect;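 further: plate controls were DMSO vehicle for no effect and reference drug for full effect; nearly all actives have a fitted effect of over 65% in size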
#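 Infected erythrocytes (Dd2, 0.3% parasitemia, 2.5% hematocrit final) are added to compound in RPMI-1640/Albumax II medium, grown 72 h at 37C in low oxygen, then lysed with saponin/Triton-X containing SYBR Green and read by fluorescence.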
# Numbers without * were called inactive; i = inactive; [ ] = dose if it differs, or a comment. The full list was thinned out, with hits kept by preference. Potency means the concentration at half of the fitted maximal effect.
SMILES,Pf Dd2 inh
Cc1ccc2c(C)c(C(=O)N(C)Cc3noc4c3CCCC4)oc2c1,-28%
COc1ccc2[nH]cc(CCNC(=O)CCC3CCN(C(=O)c4ccccc4)CC3)c2c1,-29%
COc1ccccc1OCCNC(=O)C1CCCCC(=O)N1 (stereo not drawn),0%
O=C(COc1ccc(Cl)cc1)Nc1sc2c(c1C(=O)Nc1cccc(Cl)c1)CCCC2,1%
CC(C)NC(=O)C[C@@H]1C[C@H]2O[C@H](CNCc3cnccc3Cl)[C@@H](O)[C@H]2O1,4%[44.1 µM]
COc1ccc(NC(=O)Cn2c(-c3ccc(Cl)cc3)nc(C)c(CCO)c2=O)cc1OC,-25%
COc1ccc(NC(=O)N2CC(C(=O)N(C)C)C3(CCOCC3)C2)c(C)c1 (stereo not drawn),18%
Cc1ccc(C(=O)N[C@@H]2CN(c3ncccn3)C[C@H]2CO)cn1,-23%
CC(C)C1CN(CC2CCC(N)CC2)CCC(=O)N1Cc1ccc(F)cc1 (stereo not drawn),-14%
COc1ccc(OCC2c3cc(OC)c(OC)cc3CCN2C(=O)COc2ccc(Cl)cc2Cl)cc1 (stereo not drawn),10µM*
Cc1ccc(Cl)cc1NC(=O)c1ccc(-c2nc(CSc3ccccc3)c(C)o2)cc1,i
COc1cccc(C(=O)Nc2c(C(=O)Nc3ccc(F)cc3)oc3ccccc23)c1OC,-21%
O=C1NC(=NC2CCCCC2)C2(CCN(Cc3ccccc3)C2)N1c1cc(F)cc(F)c1 (stereo not drawn),1.8µM*
COc1ccccc1N1CCN(C(=O)C[C@@H]2CCNC[C@@H]2Cc2cc(COc3ccccc3)on2)CC1,-29%
CCN(CC)C(=O)c1sc(NC(=O)C(C)Sc2nc(-c3ccccc3)cc(C(F)(F)F)n2)c(C(=O)OC)c1C (stereo not drawn),0.35µM*
COc1ccc(OC)c(NC(=O)c2noc3c2CCCC3)c1,-14%
O=C(Cc1cccc(Cl)c1)NCc1c[nH]c2ncccc12,-19%[44.1 µM]
COc1ccc(-c2nc3c(c(SCc4ccc(Br)cc4)n2)Cc2c(CO)cnc(C)c2O3)cc1,1.1µM*
Cc1cn2nc(C(=O)N3CCC(NC(=O)c4ccccc4C)CC3)cc2c(=O)[nH]1,-9%
CN(Cc1ccc(F)cc1)c1ccc2ncc(Nc3ccc4c(c3)OCCO4)n2n1,5.6µM*
CCCCn1c(SCC(=O)Nc2cccc(OC)c2)nc2c(sc3ccccc32)c1=O,i
CN(Cc1cnccn1)C(=O)CC(c1ccccc1)c1ccccc1Cl (stereo not drawn),-10%
COc1ccc(-c2cc(N3CCC(NC(=O)c4cc(F)ccc4Cl)CC3)n[nH]2)cc1,-11%
CCN(CC)C(=O)CSc1nc(-c2ccc(C)cc2)nc2c1Cc1c(CO)cnc(C)c1O2,10µM*
O=C(O)CCC(=O)N1Cc2ccccc2CC2(CCCN2Cc2ccncc2)C1 (stereo not drawn),4%
SMILES,Pf Dd2 inh
O=C1C(c2ccc(C(F)(F)F)cc2)=C(Nc2ccc(Cl)cc2)c2ccccc21,0.89µM*
CNC(=O)[C@@H]1CN(C(=O)Cc2ccc(OC)c(OC)c2)C[C@H]1COC,-11%
CNCC(=O)N1CCCC(N2CCN(c3ccc(OC)cc3)CC2)C1 (stereo not drawn),0%
Cc1ccc(NC(=O)C2CCCN(c3ncnc4c3nc3n4CCCCC3)C2)cc1F (stereo not drawn),23%
O=C(Nc1cc(F)cc(F)c1)c1cnc(-c2ccc(F)cc2)nc1-c1ccncc1,10µM*
COc1ccccc1NC(=O)CN1CCC(O)(c2ccc(C)cn2)CC1,-8%
N#Cc1ccccc1S(=O)(=O)N[C@H]1CO[C@H]2[C@@H]1OC[C@H]2OC(=O)NC1CCCCC1,-20%
Cc1ccc2c(c1)c(=O)c(C(=O)c1ccc3c(c1)OCO3)cn2Cc1ccc(Cl)cc1,13µM*
CCOc1cc(-c2ccc(OC(=O)c3ccccc3Cl)c(OC)c2)cc(=O)c2c(C)oc(C)c12,-12%
COc1ccc2[nH]cc(CCNC(=O)Nc3ccccc3)c2c1,20%
O=C1CO[C@H]2CN(Cc3ncc[nH]3)C[C@H]2N1Cc1ccc(F)cc1,-11%[44.1 µM]
CN(C)c1ccc(CN2C[C@H](O)C[C@H]2c2nc(-c3ccc(C(F)(F)F)cc3)no2)cc1,23%[44.1 µM]
Cc1ccc(-c2cn3c(n2)sc2cc(C(=O)NCCC4=CCCCC4)ccc23)cc1,2%
COc1cccc(NS(=O)(=O)c2ccc3c(c2)CCCN3C(=O)C2CCC2)c1,-23%
CC1CCN(Cc2c(O)ccc3c(=O)c(Oc4ccccc4Cl)c(C(F)(F)F)oc23)CC1,0.63µM*
COc1ccc(C2Cn3nnc(-c4nc(-c5cccc(C(F)(F)F)c5)no4)c3CO2)cc1 (stereo not drawn),i
Cc1ccc(Cl)cc1NC(=O)Cn1ccn2nc3c(c2c1=O)CCCCC3,i
Cc1ccc(C(=O)N2CCCN(S(=O)(=O)c3ccccc3)CCC(=O)NCC2)s1,-11%
CC(C)C[C@@H]1N[C@H](C(=O)NC2CCC2)Cc2cn(Cc3nccn3C)c3cccc1c23,10µM*
Cc1ccc(C(=O)NCC2Cn3cccc3C(=O)N2C)cn1 (stereo not drawn),-1%
Cc1cc(C)cc(Nc2nc(-c3ccccc3F)no2)c1,13µM*
Fc1ccc2nc(CO[C@H]3CN(Cc4ccccc4)C[C@H]3F)[nH]c2c1,13µM*
COc1cccc(C(=O)NC2CCCN(c3cc(-c4ccccc4)[nH]n3)C2)c1OC (stereo not drawn),-14%
COc1cccc(C(O)CNC(=O)C2CCN(C(=O)C3CCC3)CC2)c1 (stereo not drawn),-2%
O=C(O)[C@]12CCCN[C@@H]1CCN(Cc1cnc(-c3ccccn3)nc1)C2,9%
SMILES,Pf Dd2 inh
Fc1ccccc1-c1nnc([C@H]2CCN(Cc3ccccc3)C2)o1,i
CN(C)c1nc(NC2CC(c3cc(=O)[nH]c(C4CC4)n3)C2)ncc1F (stereo not drawn),i
Cn1c(=O)c2ccnn2c2ccc(C(=O)NCC3CCN(Cc4ccccc4F)CC3)cc21,-19%
CCC(=O)NC[C@H]1O[C@H](Cc2cc(COc3ccccc3)on2)CC[C@@H]1O,-15%[44.1 µM]
c1ccc(-c2nnc3ccc(-c4ccoc4)nn23)nc1,3%[44.1 µM]
COc1cccc(CN2CCCn3nc(C)c(-c4cnccc4C)c32)c1,-9%[44.1 µM]
O=C(CSc1nccn1Cc1ccco1)Nc1cc(C(F)(F)F)ccc1Cl,i
CCCCC(=O)N(C)CC1CCOC1 (stereo not drawn),54%[5.79 µM]
Cc1nc(N2CCN(C)CC2)ncc1C(=O)N1C[C@@H](C)[C@](O)(C2CC2)C1,-5%
Cc1ccc(C)c(NC(=O)Cn2c(=O)n(Cc3ccc4c(c3)OCO4)c(=O)c3ccc(C(=O)NC4CCCCC4)cc32)c1,i
CC(C)N1C(=O)C2(CCCC2)C1C(=O)N1CCN(C2CCCCC2)CC1 (stereo not drawn),10µM*
NC(=O)N1CCCC(C(=O)N2CCN(c3nsc4ccccc34)CC2)C1 (stereo not drawn),7%
COc1cccc(-c2ccc(C(=O)O)cc2)c1,-1%[44.1 µM]
COCCN1C(=O)c2ccccc2C(C(=O)Nc2cccc(NC(C)=O)c2)C12CCCCC2 (stereo not drawn),i
Cn1c(Cn2cccn2)nnc1C1CC(NC(=O)c2ccsc2)C1 (stereo not drawn),-6%
COCCN1C(=O)c2cccn2CC1CNC(=O)c1cccc(OC)c1 (stereo not drawn),-7%
CCCCNc1oc(-c2ccc(COc3ccccc3C)o2)nc1C#N,11µM*
